From PubChem BioAssay (NCI) come the findings set out here.

About 83,000 compounds went through this panel and 20% of them were active in at least one assay; those are over-represented in the sample as a whole.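 Method: cells in 96-well plates; compound added at one concentration; 48 h incubation; percent growth measured; values under 10 scored active.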 A number with no mark means an inactive call. Active and inactive are the calls of the source.

Among the test systems are NCI-H23 lung; NCI-H226 lung; NCI-H322M lung; HOP-62 NSCLC; NCI-H460 lung; HOP-92 NSCLC; NCI-H522 lung; A549/ATCC NSCLC; 786-0 renal; COLO 205 colon; DU-145 prostate; K-562 leukemia; MALME-3M melanoma; MDA-MB-231 breast; RXF 393 renal; SF-268 CNS; SF-295 CNS; SF-539 CNS; UACC-257 melanoma; M14 melanoma.
Common to all, as to experiment: NCI-60 one-dose screen, 48 h (100 = growth as untreated, 0 = no growth, -100 = all killed)
Details in all cases: 10 µM unless noted

For `CCN(CC)CCCNC(=O)c1c2c(n3ccccc13)C(=O)c1ncccc1C2=O`, the growth was -38.7% (active) with NCI-H23 lung; -34.9% (active) with NCI-H226 lung; -49% (active) with NCI-H322M lung; -69% (active) with HOP-62 NSCLC; -44.4% (active) in the test on NCI-H460 lung; -47.1% (active) with HOP-92 NSCLC. The growth in the test on NCI-H522 lung was -79% (active); in the test on A549/ATCC NSCLC, -65.3% (active); in the test on 786-0 renal, 3.22% (active); in the test with COLO 205 colon it was -95.6% (active); in the test on DU-145 prostate, -94.9% (active); in the test on K-562 leukemia, -33.7% (active). The growth in the test with MALME-3M melanoma is -93% (active); in the test on MDA-MB-231 breast, -0.531% (active); in the test on RXF 393 renal, -35.9% (active); in the test with SF-268 CNS, -3.91% (active); with SF-295 CNS it was -22.1% (active); in the test with SF-539 CNS, -63% (active). Moreover, the growth in the test with UACC-257 melanoma was -90.1% (active); in the test with M14 melanoma it was -84.1% (active).

For the molecule `CSc1nn2c(-c3cc4cc(Br)ccc4oc3=O)ccnc2c1C#N`, the growth in the test on NCI-H23 lung was 95.3%; with NCI-H226 lung, 99.3%; with NCI-H322M lung, 102%; in the test on HOP-62 NSCLC, 97.9%; in the test with NCI-H460 lung, 104%; in the test on HOP-92 NSCLC, 105%. Besides, the growth in the test on NCI-H522 lung was 92.8%; in the test with A549/ATCC NSCLC it was 107%; in the test on 786-0 renal, 101%; in the test with COLO 205 colon, 119%; with DU-145 prostate it was 110%; with K-562 leukemia, 104%. Also, the growth is 120% in the test on MALME-3M melanoma; 105% with MDA-MB-231 breast; 109% in the test on RXF 393 renal; 103% with SF-268 CNS; 103% in the test on SF-295 CNS; 106% in the test with SF-539 CNS. The growth was 106% in the test with UACC-257 melanoma and 104% with M14 melanoma.

For `O=C(O)COc1ccc(F)cc1`, the growth with NCI-H23 lung is 96.8%; with NCI-H226 lung it was 105%; in the test with NCI-H322M lung it was 99.6%; in the test on HOP-62 NSCLC, 98.7%; in the test with NCI-H460 lung, 113%; with HOP-92 NSCLC, 102%. Besides, the growth with NCI-H522 lung was 93.8%; in the test on A549/ATCC NSCLC, 99.6%; with 786-0 renal, 102%; with COLO 205 colon it was 116%; in the test on DU-145 prostate, 109%; in the test with K-562 leukemia, 97.1%. In addition, the growth is 107% in the test with MALME-3M melanoma; 100% with MDA-MB-231 breast; 107% in the test with RXF 393 renal; 93.6% in the test with SF-268 CNS; 102% with SF-295 CNS; 96.9% in the test with SF-539 CNS. Further, the growth with UACC-257 melanoma was 102%; in the test with M14 melanoma, 109%.

Turning to `COC(=O)[C@H](C)NC(=O)[C@@H]1CCCN1C(=O)CNC(=O)[C@H](C)N`, the growth in the test with NCI-H23 lung is 105%; in the test with NCI-H226 lung, 101%; with NCI-H322M lung, 96.5%; in the test with HOP-62 NSCLC, 114%; with NCI-H460 lung it was 106%; in the test on HOP-92 NSCLC it was 89%. Further, the growth is 96.2% in the test with NCI-H522 lung; 106% in the test on A549/ATCC NSCLC; 98% in the test with 786-0 renal; 104% in the test with COLO 205 colon; 105% with DU-145 prostate; 101% in the test on K-562 leukemia. Also, the growth in the test on MALME-3M melanoma was 86.7%; in the test on MDA-MB-231 breast, 106%; in the test with RXF 393 renal it was 108%; in the test with SF-268 CNS, 97%; in the test with SF-295 CNS it was 100%; with SF-539 CNS it was 106%. Besides, the growth in the test on UACC-257 melanoma and in the test with M14 melanoma was 103% each time.

Consider `Clc1ccc(C2=Nn3c(nnc3-c3cc(Cl)cc(Cl)c3Cl)SC2)cc1`, for which the growth with NCI-H23 lung is 65.8%; in the test on NCI-H226 lung it was 75.3%; in the test on NCI-H322M lung it was 71.4%; in the test with HOP-62 NSCLC it was 16.2%; in the test on NCI-H460 lung, 16.4%; with HOP-92 NSCLC, 55.6%. The growth in the test on NCI-H522 lung was 21.4%; in the test with A549/ATCC NSCLC it was 58.2%; in the test with 786-0 renal, 3.83% (active); in the test with COLO 205 colon, 40.5%; in the test with DU-145 prostate, -16.6% (active); in the test with K-562 leukemia it was 12.4%. The growth in the test with MALME-3M melanoma was 44.4%; in the test with MDA-MB-231 breast, 65.3%; in the test on RXF 393 renal, 66.2%; in the test on SF-268 CNS it was 35%; in the test with SF-295 CNS, 14.8%; in the test on SF-539 CNS it was 72.9%. Further, the growth in the test on UACC-257 melanoma was 71.5%; with M14 melanoma, 11.7%.

In the case of `COc1cc(CNC(=O)CCCC/C=C/C(C)C)ccc1OCc1cn(-c2cccc([N+](=O)[O-])c2)nn1`, the growth with NCI-H23 lung is 88%; in the test with NCI-H226 lung it was 90.9%; in the test with NCI-H322M lung, 94.1%; in the test with HOP-62 NSCLC it was 97.4%; in the test on NCI-H460 lung it was 91.8%; in the test on HOP-92 NSCLC, 70.4%. Also, the growth with NCI-H522 lung is 82.6%; in the test on A549/ATCC NSCLC it was 92%; with 786-0 renal, 73.4%; in the test with COLO 205 colon, 107%; with DU-145 prostate, 109%; with K-562 leukemia, 81.5%. Further, the growth is 103% with MALME-3M melanoma; 88.4% in the test on MDA-MB-231 breast; 92.7% with RXF 393 renal; 92.3% with SF-268 CNS; 104% with SF-295 CNS; 94.4% with SF-539 CNS. For the same molecule, the figures for the growth in the test with UACC-257 melanoma and with M14 melanoma were 94.4% and 93.5%, respectively.

On to `CCOC(=O)/C(=C/c1ccc([N+](=O)[O-])cc1)C(=O)c1ccccc1`, for which the growth is 48% in the test with NCI-H23 lung; 21.3% in the test with NCI-H226 lung; 73.5% in the test with NCI-H322M lung; 76.5% in the test with HOP-62 NSCLC; 55.2% in the test with NCI-H460 lung; 32.4% in the test with HOP-92 NSCLC. Further, the growth with NCI-H522 lung was -24.7% (active); in the test on A549/ATCC NSCLC, 71.5%; with 786-0 renal it was 17.2%; in the test on COLO 205 colon it was 4.21% (active); with DU-145 prostate, 65.3%; in the test on K-562 leukemia, 4.82% (active). The growth with MALME-3M melanoma is 32.4%; in the test with MDA-MB-231 breast, 20.1%; in the test on RXF 393 renal it was -11.1% (active); with SF-268 CNS it was 24.5%; in the test with SF-295 CNS, 81.6%; in the test with SF-539 CNS, -24.9% (active). For the same molecule, the figures for the growth with UACC-257 melanoma and in the test on M14 melanoma were 45.4% and 32.4%, respectively.

Take `CNC(=O)c1cc(Oc2ccc3nc(NC(=O)NC(C)C)sc3c2)ccn1`: the growth in the test on NCI-H23 lung was 87.5%; in the test with NCI-H226 lung, 79.2%; in the test on NCI-H322M lung, 95.2%; in the test with HOP-62 NSCLC it was 75.6%; with NCI-H460 lung, 86.8%; in the test with HOP-92 NSCLC, 63.3%. The growth in the test with NCI-H522 lung is 59.3%; in the test on A549/ATCC NSCLC, 64.3%; in the test with 786-0 renal, 80.3%; in the test with COLO 205 colon, 78.8%; in the test on DU-145 prostate, 98.8%; with K-562 leukemia, 7.14% (active). Also, the growth with MALME-3M melanoma is 86.2%; with MDA-MB-231 breast, 79.5%; in the test on RXF 393 renal, 95.4%; in the test with SF-268 CNS, 89.8%; with SF-295 CNS it was 77.5%; with SF-539 CNS, 76.9%. The growth is 73.7% in the test with UACC-257 melanoma and 50.5% in the test on M14 melanoma.
